Assay results published in PubChem BioAssay AID624300 (Southern Research Specialized Biocontainment Screening …, 2012).
The campaign covered roughly 2,400 compounds. About 360 (15%) were called active.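 Rule for the calls: active = viability falls under 70% at one or more tested concentrations, taken as toxicity; inactive = viability stays over 70% at every dose.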 These entries were drawn from the full list. Entries with a potency or affinity are not part of this list.

Test: HeLa cell cytotoxicity, dose response, cytotoxicity control for MgcRacGAP inhibitor project (AID 624300)
Details: CellTiter-Glo luminescence, 24 h; series mostly up to 100 µM

SMILES	outcome
COC(=O)CC1SC(=O)NC1=Nc1ccc(O)cc1 (stereo not drawn)	inactive
S=c1[nH]c2ccccc2n2c(=S)[nH]nc12	inactive
O=C(CNC(=O)c1cccs1)N/N=C/c1ccc(O)cc1O	inactive
COc1ccc(N2CCN(C(CNS(=O)(=O)c3cccs3)c3cccnc3)CC2)cc1 (stereo not drawn)	inactive
O=C1Nc2ccccc2C1=Nc1ccc2[nH]c3ccccc3c2c1	inactive
COc1ccc(CN(C)CC(=O)Nc2ccc(Cl)cc2C(F)(F)F)c(OC)c1	inactive
O=S(=O)(O)c1cc(O)c2ccc(Nc3ccccc3)cc2c1	inactive
O=S(=O)(O)c1ccc(O)c2cc(Nc3ccccc3)ccc12	inactive
CCOc1ccccc1Oc1cn[nH]c1-c1ccc(O)cc1O	inactive
COc1cc(CNc2ccc3[nH]c(=O)[nH]c3c2)ccc1OCc1cccc(C)c1	inactive
CCOc1cc(/C=N/NC(=O)c2c(-c3ccccc3)noc2C)ccc1O	inactive
O=C1ON=C(c2ccccc2)/C1=C/c1ccco1	inactive
COc1cc(/C=C2\Oc3cc(O)ccc3C2=O)ccc1O	inactive
COC(=O)C1=C(O)/C(=C\c2ccc(O)c(OC)c2)N=C1C	inactive
O=C1/C(=C/c2ccc(O)c(O)c2)Oc2cc(O)ccc21	inactive
COc1cc(/C=C2/C(=O)NN(c3ccc(Cl)cc3)C2=O)cc(Br)c1O	inactive
O=[N+]([O-])c1cccc(S(=O)(=O)N/N=C/c2ccc(O)cc2)c1	inactive
COc1cc(/C=C/CN2CCC(Oc3ccc(C(=O)N4CCCC4)cc3)CC2)ccc1O	inactive
Nc1ccc(N2CCN(c3ccc(F)cc3)CC2)cc1	inactive
c1ccc(CNc2ccc(N3CCOCC3)cc2)cc1	inactive
COc1ncnc2c1ncn2CCCNc1ccc(C)c(C)c1	inactive
Cc1cc(C)nc(N/N=C/c2c[nH]c3ccccc23)n1	inactive
C/C(=N\Nc1nc2ccccc2[nH]1)c1cccs1	inactive
Cc1[nH]c2ccccc2c1/C=N/Nc1nncn1N	inactive

SMILES	outcome
O=C(O)c1ccc(N/N=C/c2c[nH]c3ccccc23)cc1	inactive
O=c1cc(CN2CCOCC2)c2ccc(O)c(O)c2o1	inactive
COc1cc(/C=N/NC(=O)Cn2nnc3ccccc32)ccc1O	inactive
O=C(Nc1ccc(O)cc1)c1cc2ccccc2c(=O)s1	inactive
CC[N+](CC)(CC)CCCCOc1ccc2c(c1)C(=O)c1cc(OCCCC[N+](CC)(CC)CC)ccc1-2	inactive
FC(F)(F)c1cccc(N2CCC(N=CN3CCCCCC3)=N2)c1	inactive
Oc1ccc(/C=N/Nc2ccc(C(F)(F)F)cn2)cc1	inactive
Oc1ccc(C=NNc2ccccn2)c(O)c1	inactive
Nc1ccc(Nc2ccccc2)c(Cl)c1	inactive
Oc1cccc(Nc2ccccc2)c1	inactive
CCOc1cc(/C=N/NC(=O)c2ccc(NC(=O)C3CC3)cc2)ccc1O	inactive
O=C(CCN1CCCCCC1)Nc1ccc2c(c1)OCCO2	inactive
C/C(CC(=O)Nc1ccc(N(C)C)cc1)=N\NC(=O)c1ccc([N+](=O)[O-])cc1	inactive
O=C(Nc1ccc(O)cc1)c1cccc(Oc2ccc([N+](=O)[O-])cc2)c1	inactive
O=C(CNC(=O)c1ccco1)N/N=C/c1ccc(O)cc1O	inactive
Cc1ccc(OC(=S)Nc2ccc(O)cc2)cc1	inactive
COc1cc(/C=N/NC(=O)c2cc3ccccc3[nH]2)ccc1O	inactive
COc1cc(/C=N/Nc2nc(C)cc(=O)[nH]2)ccc1O	inactive
COc1ccc(/C=N/Nc2nc3ccccc3s2)cc1O	inactive
Cc1ccsc1/C=N/Nc1nc2ccccc2[nH]1	inactive
CCC(=Nc1ccc(N)cc1)C1=C(O)C(C(=O)OC)C(C)(C)CC1=O (stereo not drawn)	inactive
COc1ccc(OC)c(CN2CCN(Cc3ccc(OC)c(OC)c3OC)CC2)c1	inactive
CC1CC(C)(C)N(C(=O)CN2CCN(C)CC2)c2ccccc21 (stereo not drawn)	inactive
COc1ccccc1-n1c(=O)c2c3c(sc2n2c(=S)[nH]nc12)CCC3	inactive

SMILES	outcome
Oc1ccc(/C=N/Nc2ncnc3c2ncn3Cc2ccccc2)cc1O	inactive
O=[N+]([O-])c1cccc(CN2CCN(c3cccc4[nH]ccc34)CC2)c1	inactive
COc1ccccc1/C=C(/C(=O)OCC(=O)Nc1ccc(N(C)C)cc1)c1ccccc1	inactive
COc1ccc(S(=O)(=O)N2CCC(N3CCN(c4ccccc4OC)CC3)CC2)cc1	inactive
Cc1cccc(CN2CCN(Cc3ccco3)CC2)c1	inactive
Nc1[nH]c2cc([N+](=O)[O-])ccc2c1-c1ccccn1	inactive
COc1ccc(NCc2cc3ccccc3[nH]c2=O)cc1	inactive
CN(C)c1ccc(NC(=O)COC(=O)CNC(=O)c2cccs2)cc1	inactive
Cc1cc(OCCCN2CCN(Cc3ccccc3)CC2)ccc1[N+](=O)[O-]	inactive
Cc1c(N=C2NC(=O)/C(=C/c3ccc(O)cc3)S2)c(=O)n(-c2ccccc2)n1C	inactive
O=C(CSc1ccc2ccccc2n1)N/N=C/c1ccc(O)cc1	inactive
O=C(CCN1CCN(C(c2ccccc2)c2ccccc2)CC1)N/N=C/c1ccc(O)cc1	inactive
CCCOC(=O)c1ccc(O)c(OC)c1	inactive
O=C(C1CCN(Cc2cc(Cl)ccc2O)CC1)N1CCN(Cc2ccccc2)CC1	inactive
COc1ccc(NC(C)c2cc(Cl)ccc2O)cc1 (stereo not drawn)	inactive
COc1ccc(/C=C2\C(=O)NC(=O)c3ccccc32)cc1OC	inactive
COc1cccc(CNc2ccc(N3CCC(C)CC3)cc2)c1OC	inactive
COc1cc(/C=N/NC(=O)/C(=C\c2ccc3c(c2)OCO3)NC(=O)c2ccccc2)ccc1O	inactive
COc1ccc(C(=O)N/N=C/c2ccc(N3CCOCC3)s2)cc1OC	inactive
COc1cc(/C=N/NC(=O)C(=O)NCC2CCCO2)ccc1O (stereo not drawn)	inactive
Cc1cc(C)c(S(=O)(=O)Nc2ccc(O)cc2)c(C)c1	inactive
COc1ccc(NC(=S)Nc2cccc3ccccc23)cc1OC	inactive
O=C(Nc1ccccn1)c1ccc2ccccc2c1O	inactive
O=C(Nc1ccc(O)cc1)c1ccc(C(=O)c2ccccc2)o1	inactive

SMILES	outcome
CCCCNc1nc(=S)[nH]c2cc(OC)c(OC)cc12	inactive
COc1ccc(CCNc2nc(=S)[nH]c3cc(OC)c(OC)cc23)cc1OC	inactive
CC(=O)CC(=O)Nc1ccc(Nc2ccccc2)cc1	inactive
COCCCn1c(=S)[nH]c2sc3c(c2c1=O)CCCC3	inactive
CCOc1ccc(OCCOCCN2CCCC2)cc1	inactive
Cc1cc(OCCCCCN2CCCC2)ccc1Cl	inactive
CN(C)CCCn1c(SCc2ccc(Cl)cc2)nnc1-c1ccncc1	inactive
N#CCCN1CCN(CCC#N)c2ccccc21	inactive
C/C(CC(=O)Nc1ccc(N(C)C)cc1)=N\NC(=O)c1ccc(F)cc1	inactive
Cn1cccc1/C=C1\SC(=Nc2ccc(O)cc2)NC1=O	inactive
O=C(c1ccccc1F)N1CCN(Cc2ccc3c(c2)OCO3)CC1	inactive
Cc1ccccc1CN1CCN(C(=O)c2cccc3ccccc23)CC1	inactive
Cc1[nH]c2ccccc2c1/C=N\NC(=O)CNc1ccc2c(c1)OCO2	inactive
COc1ccccc1N=NNc1ccccc1OC	inactive
COCCNCCOCCOc1ccc(Cl)c(C)c1	inactive
COCCCNCCCCOc1c(Cl)cc(C)cc1Br	inactive
Cc1cc(C)c(C)c(OCCNCc2ccccc2)c1	inactive
c1ccc(CN2CCN(CCOCCOc3ccc4c(c3)CCC4)CC2)cc1	inactive
CC(=O)Nc1ccc(Oc2nc(-c3ccccn3)nc3ccccc23)cc1	inactive
Cc1ccc(CCC(=O)Nc2ccc(N(C)C)cc2)o1	inactive
Cc1cc(C(=O)NNC(=O)/C=C/c2ccco2)c(C)o1	inactive
COc1cc(/C=C/C(=O)OCC(=O)NCC2CCCCC2)ccc1O	inactive
COc1ccc(/C=N/Nc2nc(N3CCCC3)nc(N3CCCC3)n2)cc1O	inactive
S=C(c1ccccc1)N1CCN(c2ccccc2)CC1	inactive

SMILES	outcome
C=CCn1c(SCC(C)=O)nnc1-c1cc(-c2ccccc2)sc1N	inactive
CCOC(=O)c1oc2cc(O)cc(C)c2c1C	inactive
CCn1c(=S)[nH]c2sc3c(c2c1=O)CCCC3	inactive
COc1ccc(NCc2cccnc2)cc1	inactive
CC(=O)Nc1cccc2cc(O)ccc12	inactive
Cc1cc(Oc2ccc(-c3ccccc3)cc2)n2ncnc2n1	inactive
CC(=O)c1ccc(NC(=S)Nc2ccc3[nH]c(=O)[nH]c3c2)cc1	inactive
COc1cc(C=NNC(=O)c2ccccc2-n2cccc2)ccc1O	inactive
Cc1c(Cl)cccc1Nc1n[nH]c(=S)s1	inactive
Cc1ccc[n+](CC(=O)Nc2ccc(N(C)C)cc2)c1	inactive
Cc1ccc2nc(/N=C(\N)NC(=O)N3c4ccccc4Sc4ccccc43)nc(C)c2c1	inactive
Cc1ccc2c(C)nc(/N=C(\N)NC(=O)N3c4ccccc4Sc4ccccc43)nc2c1	inactive
Cc1nc(/N=C(\N)NC(=O)N2c3ccccc3Sc3ccccc32)nc2ccccc12	inactive
COc1ccc2nc(/N=C(\N)NC(=O)N3c4ccccc4Sc4ccccc43)nc(C)c2c1	inactive
CC1(C)CC(NC(=O)N2c3ccccc3Sc3ccccc32)CC(C)(C)N1	inactive
Cc1cc2nc(/N=C(\N)NC(=O)N3c4ccccc4Sc4ccccc43)nc(C)c2cc1C	inactive
O=C(NC1CCN(C(=O)N2c3ccccc3Sc3ccccc32)CC1)c1ccccc1F	inactive
CCOC(=O)C1=C(C)Nc2ccccc2S1	inactive
CN(CC(=O)NCc1ccccc1)Cc1cccc(F)c1	inactive
O=C(CSc1nnc(C2CC2)n1C1CC1)N1CCN(c2ccc(O)cc2)CC1	inactive
CC1(C)OC(=O)C(=NNc2ccc(O)cc2)C(=O)O1	inactive
Cc1cc(-c2cc(C)c(N)cc2C)c(C)cc1N	inactive
